Experimental data taken from paper PMC7862700, “An all-to-all approach to the identification of sequence-specific readers for epigenetic DNA modifications on cytosine”.

biological target: T1, ETV2 (Homo sapiens, UniProt O00321 1-342); test: DAPPL (digital affinity profiling via proximity ligation, sequencing); 10 mM Tris-HCl pH 7.5, 50 mM NaCl, 1 mM DTT, 4% glycerol, room temperature, 30 min; GST-TFs on glutathione beads, 16-mer random dsDNA library, 0.1% formaldehyde crosslink after washing; high values mean tight binding; conditions: protein: recombinant; tags: N-terminal GST; dsDNA, one strand shown
T1 sequence: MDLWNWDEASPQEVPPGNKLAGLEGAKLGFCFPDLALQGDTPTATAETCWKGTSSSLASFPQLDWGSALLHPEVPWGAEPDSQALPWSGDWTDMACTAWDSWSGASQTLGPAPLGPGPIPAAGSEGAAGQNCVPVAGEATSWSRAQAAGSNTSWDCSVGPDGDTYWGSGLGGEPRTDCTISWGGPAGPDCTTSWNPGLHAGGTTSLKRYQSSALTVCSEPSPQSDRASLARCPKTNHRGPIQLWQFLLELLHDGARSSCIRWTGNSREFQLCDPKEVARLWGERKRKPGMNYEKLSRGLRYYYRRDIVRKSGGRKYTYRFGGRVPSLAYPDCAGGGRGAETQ
Summary of the method: (§1)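 The binding signal reported is, for every hexamer, its read frequency for a factor over its read frequency for the tag-only sample. Reads came from pools of yeast-expressed, GST-fused human transcription factors on glutathione beads, barcoded with DNA and mixed with that sample, which were incubated with 200 nmole of a random double-stranded 16-mer DNA library in Tris/NaCl/DTT/glycerol buffer at room temperature for 30 min. After washing, the pools were crosslinked with 0.1% formaldehyde, proximity-ligated with BsaI/T4 ligase for 1 h at 37 °C, PCR-amplified and sequenced on an Illumina NextSeq500.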

| Sequence | binding signal |
| --- | --- |
| CGGTTT | 1.11 fold enrichment (6-mer frequency, TF over GST control) |
| CGGAAA | 2 fold enrichment (6-mer frequency, TF over GST control) |
| GTAATG | 1.04 fold enrichment (6-mer frequency, TF over GST control) |
| CCTTGT | 1.03 fold enrichment (6-mer frequency, TF over GST control) |
| TGCAAT | 1.04 fold enrichment (6-mer frequency, TF over GST control) |
| TTGTTG | 1.09 fold enrichment (6-mer frequency, TF over GST control) |
| ATCACA | 1.25 fold enrichment (6-mer frequency, TF over GST control) |
| GGTGTT | 1.13 fold enrichment (6-mer frequency, TF over GST control) |
| GTGTTT | 1.02 fold enrichment (6-mer frequency, TF over GST control) |
| CCAACA | 1.02 fold enrichment (6-mer frequency, TF over GST control) |
| TGTCCA | 1.3 fold enrichment (6-mer frequency, TF over GST control) |
| CTGCAC | 1.24 fold enrichment (6-mer frequency, TF over GST control) |
| TTGGGC | 1.15 fold enrichment (6-mer frequency, TF over GST control) |

biological target: T2, ELF3 (Homo sapiens, UniProt P78545 1-371); test: as above; conditions: protein: recombinant; tags: N-terminal GST; dsDNA, one strand shown
T2 sequence: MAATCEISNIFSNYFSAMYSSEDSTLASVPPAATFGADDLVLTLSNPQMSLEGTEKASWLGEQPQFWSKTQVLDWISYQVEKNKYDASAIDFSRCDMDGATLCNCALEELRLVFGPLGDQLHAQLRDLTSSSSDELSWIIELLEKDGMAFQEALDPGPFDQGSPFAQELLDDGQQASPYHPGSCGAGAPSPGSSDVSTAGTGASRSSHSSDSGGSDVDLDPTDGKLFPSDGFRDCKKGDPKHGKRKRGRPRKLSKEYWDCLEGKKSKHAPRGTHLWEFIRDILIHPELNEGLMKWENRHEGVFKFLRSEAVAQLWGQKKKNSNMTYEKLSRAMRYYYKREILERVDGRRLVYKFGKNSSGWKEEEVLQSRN
Summary of the method: as §1

| Sequence | binding signal |
| --- | --- |
| GGTCTA | 1.01 fold enrichment (6-mer frequency, TF over GST control) |
| CACCAT | 1.1 fold enrichment (6-mer frequency, TF over GST control) |
| TGACGC | 1.11 fold enrichment (6-mer frequency, TF over GST control) |
| CGCACT | 1.26 fold enrichment (6-mer frequency, TF over GST control) |
| TTGGCC | 1.12 fold enrichment (6-mer frequency, TF over GST control) |
| CTATGT | 1.23 fold enrichment (6-mer frequency, TF over GST control) |
| GGAAGC | 1.48 fold enrichment (6-mer frequency, TF over GST control) |
| ACCCAC | 1.33 fold enrichment (6-mer frequency, TF over GST control) |
| GGCTTG | 1.11 fold enrichment (6-mer frequency, TF over GST control) |
| TGAACC | 1.12 fold enrichment (6-mer frequency, TF over GST control) |
| CCACAT | 1.17 fold enrichment (6-mer frequency, TF over GST control) |
| AAGTCA | 1.21 fold enrichment (6-mer frequency, TF over GST control) |
| CGTTAT | 1.04 fold enrichment (6-mer frequency, TF over GST control) |
| CACCCG | 1.16 fold enrichment (6-mer frequency, TF over GST control) |
| ACCCGG | 1.77 fold enrichment (6-mer frequency, TF over GST control) |
| ACCGCT | 1.19 fold enrichment (6-mer frequency, TF over GST control) |
| TGCACG | 1.26 fold enrichment (6-mer frequency, TF over GST control) |
| TGCTGA | 1.09 fold enrichment (6-mer frequency, TF over GST control) |
| TCATGG | 1.16 fold enrichment (6-mer frequency, TF over GST control) |
| CCCACC | 1.41 fold enrichment (6-mer frequency, TF over GST control) |

| Sequence | binding signal |
| --- | --- |
| GCGGAA | 1.53 fold enrichment (6-mer frequency, TF over GST control) |
| TCAATG | 1.03 fold enrichment (6-mer frequency, TF over GST control) |
| ACCGCC | 1.33 fold enrichment (6-mer frequency, TF over GST control) |
| TCAGCA | 1.08 fold enrichment (6-mer frequency, TF over GST control) |
| GTTTTG | 1.03 fold enrichment (6-mer frequency, TF over GST control) |
| GTTTCA | 1.28 fold enrichment (6-mer frequency, TF over GST control) |
| ACCCCC | 1.29 fold enrichment (6-mer frequency, TF over GST control) |
| CGGTTT | 1.24 fold enrichment (6-mer frequency, TF over GST control) |
| CGGAAA | 2.13 fold enrichment (6-mer frequency, TF over GST control) |
| GTAATG | 1.14 fold enrichment (6-mer frequency, TF over GST control) |
| CCTTGT | 1.08 fold enrichment (6-mer frequency, TF over GST control) |
| TGCAAT | 1.24 fold enrichment (6-mer frequency, TF over GST control) |
| TTGTTG | 1.15 fold enrichment (6-mer frequency, TF over GST control) |
| ATCACA | 1.15 fold enrichment (6-mer frequency, TF over GST control) |
| GGTGTT | 1.03 fold enrichment (6-mer frequency, TF over GST control) |
| GTGTTT | 1.17 fold enrichment (6-mer frequency, TF over GST control) |
| CCAACA | 1.06 fold enrichment (6-mer frequency, TF over GST control) |
| TGTCCA | 1.06 fold enrichment (6-mer frequency, TF over GST control) |
| CTGCAC | 1.31 fold enrichment (6-mer frequency, TF over GST control) |
| TTGGGC | 1.18 fold enrichment (6-mer frequency, TF over GST control) |

biological target: CRX (Homo sapiens, UniProt O43186 1-299); test: as above; conditions: protein: recombinant; tags: N-terminal GST; dsDNA, one strand shown
Summary of the method: as §1

CRX, sequence (O43186 whole entry): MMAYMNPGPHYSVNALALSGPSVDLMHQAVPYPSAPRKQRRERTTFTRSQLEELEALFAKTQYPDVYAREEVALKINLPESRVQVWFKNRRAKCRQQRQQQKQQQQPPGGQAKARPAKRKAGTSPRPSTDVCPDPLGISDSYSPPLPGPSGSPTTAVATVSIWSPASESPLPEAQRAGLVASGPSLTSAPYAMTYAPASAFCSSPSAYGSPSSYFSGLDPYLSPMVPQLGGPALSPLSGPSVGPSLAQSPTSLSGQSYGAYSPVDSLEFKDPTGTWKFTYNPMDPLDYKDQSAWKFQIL

| Sequence | binding signal |
| --- | --- |
| GGTCTA | 1.01 fold enrichment (6-mer frequency, TF over GST control) |
| GGCTTG | 1.06 fold enrichment (6-mer frequency, TF over GST control) |
| AAGTCA | 1.03 fold enrichment (6-mer frequency, TF over GST control) |
| CGTTAT | 1.05 fold enrichment (6-mer frequency, TF over GST control) |
| ACCGCT | 1.01 fold enrichment (6-mer frequency, TF over GST control) |
| TGCTGA | 1.04 fold enrichment (6-mer frequency, TF over GST control) |
| TCATGG | 1.07 fold enrichment (6-mer frequency, TF over GST control) |
| TCAATG | 1.02 fold enrichment (6-mer frequency, TF over GST control) |
| ACCGCC | 1.01 fold enrichment (6-mer frequency, TF over GST control) |
| TCAGCA | 1.01 fold enrichment (6-mer frequency, TF over GST control) |
| CGGTTT | 1.05 fold enrichment (6-mer frequency, TF over GST control) |
| GTAATG | 1 fold enrichment (6-mer frequency, TF over GST control) |
| TGCAAT | 1.03 fold enrichment (6-mer frequency, TF over GST control) |
| TTGTTG | 1.09 fold enrichment (6-mer frequency, TF over GST control) |
| ATCACA | 1.16 fold enrichment (6-mer frequency, TF over GST control) |
| GGTGTT | 1.01 fold enrichment (6-mer frequency, TF over GST control) |
| TTGGGC | 1.03 fold enrichment (6-mer frequency, TF over GST control) |

biological target: ETV1 (Homo sapiens, UniProt P50549 1-477); test: as above; conditions: protein: recombinant; tags: N-terminal GST; dsDNA, one strand shown
Summary of the method: as §1

ETV1, sequence (P50549 whole entry): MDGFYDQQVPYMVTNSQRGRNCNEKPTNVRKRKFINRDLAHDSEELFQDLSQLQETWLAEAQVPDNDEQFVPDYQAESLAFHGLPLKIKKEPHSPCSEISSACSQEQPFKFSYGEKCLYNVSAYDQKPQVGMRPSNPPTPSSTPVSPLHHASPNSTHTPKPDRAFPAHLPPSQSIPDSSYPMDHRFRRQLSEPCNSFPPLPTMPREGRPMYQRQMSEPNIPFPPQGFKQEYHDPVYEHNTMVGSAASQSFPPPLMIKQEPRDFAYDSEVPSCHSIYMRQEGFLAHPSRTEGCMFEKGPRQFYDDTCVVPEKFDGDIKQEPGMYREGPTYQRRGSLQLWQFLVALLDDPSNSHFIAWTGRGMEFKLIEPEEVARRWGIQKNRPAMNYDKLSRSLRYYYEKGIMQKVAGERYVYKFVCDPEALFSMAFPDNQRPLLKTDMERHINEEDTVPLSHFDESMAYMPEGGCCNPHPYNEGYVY

| Sequence | binding signal |
| --- | --- |
| GGTCTA | 1.05 fold enrichment (6-mer frequency, TF over GST control) |
| CACCAT | 1.08 fold enrichment (6-mer frequency, TF over GST control) |
| TGACGC | 1.07 fold enrichment (6-mer frequency, TF over GST control) |
| CGCACT | 1.23 fold enrichment (6-mer frequency, TF over GST control) |
| TTGGCC | 1.02 fold enrichment (6-mer frequency, TF over GST control) |
| CTATGT | 1 fold enrichment (6-mer frequency, TF over GST control) |
| GGAAGC | 1.82 fold enrichment (6-mer frequency, TF over GST control) |
| ACCCAC | 1.17 fold enrichment (6-mer frequency, TF over GST control) |
| GGCTTG | 1.08 fold enrichment (6-mer frequency, TF over GST control) |
| TGAACC | 1.2 fold enrichment (6-mer frequency, TF over GST control) |
| CCACAT | 1.21 fold enrichment (6-mer frequency, TF over GST control) |
| AAGTCA | 1.3 fold enrichment (6-mer frequency, TF over GST control) |
| CACCCG | 1.14 fold enrichment (6-mer frequency, TF over GST control) |
| ACCCGG | 1.81 fold enrichment (6-mer frequency, TF over GST control) |
| TGCACG | 1.06 fold enrichment (6-mer frequency, TF over GST control) |
| TGCTGA | 1.12 fold enrichment (6-mer frequency, TF over GST control) |
| CCCACC | 1.14 fold enrichment (6-mer frequency, TF over GST control) |
| GCGGAA | 1.42 fold enrichment (6-mer frequency, TF over GST control) |
| TCAATG | 1.15 fold enrichment (6-mer frequency, TF over GST control) |

| Sequence | binding signal |
| --- | --- |
| ACCGCC | 1.05 fold enrichment (6-mer frequency, TF over GST control) |
| TCAGCA | 1.11 fold enrichment (6-mer frequency, TF over GST control) |
| GTTTTG | 1.25 fold enrichment (6-mer frequency, TF over GST control) |
| GTTTCA | 1.43 fold enrichment (6-mer frequency, TF over GST control) |
| ACCCCC | 1 fold enrichment (6-mer frequency, TF over GST control) |
| CGGTTT | 1.32 fold enrichment (6-mer frequency, TF over GST control) |
| CGGAAA | 2.17 fold enrichment (6-mer frequency, TF over GST control) |
| GTAATG | 1.22 fold enrichment (6-mer frequency, TF over GST control) |
| CCTTGT | 1.26 fold enrichment (6-mer frequency, TF over GST control) |
| TGCAAT | 1.26 fold enrichment (6-mer frequency, TF over GST control) |
| TTGTTG | 1.21 fold enrichment (6-mer frequency, TF over GST control) |
| ATCACA | 1.04 fold enrichment (6-mer frequency, TF over GST control) |
| GGTGTT | 1.04 fold enrichment (6-mer frequency, TF over GST control) |
| GTGTTT | 1.21 fold enrichment (6-mer frequency, TF over GST control) |
| CCAACA | 1.04 fold enrichment (6-mer frequency, TF over GST control) |
| TGTCCA | 1.04 fold enrichment (6-mer frequency, TF over GST control) |
| CTGCAC | 1.13 fold enrichment (6-mer frequency, TF over GST control) |
| TTGGGC | 1.13 fold enrichment (6-mer frequency, TF over GST control) |
